Experimental data published in PubChem BioAssay AID1479148 (National Center for Advancing Translational Sciences (NCATS), 2020).
Results filed as inconclusive are left out. Unmarked numbers belong to inactive results. Active and inactive are the calls of the source. The call rests on the fitted dose curve.

Test: Confirmatory qHTS for inhibitors of SARS-S pseudo-typed particle cell entry
Conditions: SARS-S pseudotyped particle cell entry, reporter luminescence; series mostly up to 57.1 µM; activity change, negative = inhibition: at the top concentration

| SMILES | Potency | activity change, negative = inhibition [%] |
| --- | --- | --- |
| COc1cc(NS(C)(=O)=O)ccc1Nc1c2ccccc2nc2ccccc12 | 961 nM (active) |  |
| CC(C)OC(=O)[C@H](C)N[P@](=O)(CO[C@H](C)Cn1cnc2c(N)ncnc21)Oc1ccccc1 | 171 nM (active) |  |
| COC(=O)C1=C(C)NC(C)=C(C(=O)OCC(C)C)C1c1ccccc1[N+](=O)[O-] (stereo unspecified) | 19200 nM (active) |  |
| Cc1nnc(C(=O)NC(C)(C)c2nc(C(=O)NCc3ccc(F)cc3)c(O)c(=O)n2C)o1 | 10.8 nM (active) |  |
| CCn1cc(C(=O)O)c(=O)c2cc(F)c(N3CCNC(C)C3)c(F)c21 (stereo unspecified) |  | -1.43 |
| COc1cc(N)c(Cl)cc1C(=O)NC1CCN(CCCOc2ccc(F)cc2)CC1OC (stereo unspecified) |  | -27 |
| CN1CCCCC1CCN1c2ccccc2Sc2ccc(S(C)=O)cc21 (stereo unspecified) | 27100 nM (active) |  |
| C[C@@H]1CCO[C@H]2Cn3cc(C(=O)NCc4ccc(F)cc4F)c(=O)c(O)c3C(=O)N12 | 9.6 nM (active) |  |
| CN[C@H]1CC[C@@H](c2ccc(Cl)c(Cl)c2)c2ccccc21 | 19200 nM (active) |  |
| C=C1c2c(Cl)ccc(O)c2C(O)=C2C(=O)[C@@]3(O)C(O)=C(C(N)=O)C(=O)[C@@H](N(C)C)[C@@H]3[C@@H](O)[C@H]12 | 15200 nM (active) |  |
| CN(C)CC/C=C1\c2ccccc2Sc2ccc(Cl)cc21 | 21500 nM (active) |  |
| CCCCCCCCCCCCCC[n+]1ccc(C)cc1 | 3830 nM (active) |  |
| Cc1ccc(NC(=O)c2ccc(CN3CCN(C)CC3)cc2)cc1Nc1nccc(-c2cccnc2)n1 | 30400 nM (active) |  |
| CCC(C)(C)C(=O)O[C@H]1C[C@@H](C)C=C2C=C[C@H](C)[C@H](CC[C@@H]3C[C@@H](O)CC(=O)O3)[C@H]21 | 607 nM (active) |  |
| COc1cccc2c1C(=O)c1c(O)c3c(c(O)c1C2=O)C[C@@](O)(C(=O)CO)CC3OC1CC(N2CCOC(OC)C2)C(O)C(C)O1 (stereo partly specified) | 96.1 nM (active) |  |
| O=C1c2c(O)ccc(O)c2C(=O)c2c(NCCNCCO)ccc(NCCNCCO)c21 | 121 nM (active) |  |
| CCCCCCOC(=O)NC(=N)c1ccc(NCc2nc3cc(C(=O)N(CCC(=O)OCC)c4ccccn4)ccc3n2C)cc1 |  | -68.1 |
| Cc1c(N)nc(C(CC(N)=O)NCC(N)C(N)=O)nc1C(=O)NC(C(=O)NC(C)C(O)C(C)C(=O)NC(C(=O)NCCc1nc(-c2nc(C(=O)NCCCN[C@@H](C)c3ccccc3)cs2)cs1)C(C)O)C(O[C@@H]1O[C@@H](CO)[C@@H](O)[C@H](O)[C@@H]1O[C@H]1O[C@H](CO)[C@@H](O)[C@H](OC(N)=O)[C@@H]1O)c1cnc[nH]1 (stereo partly specified) | 857 nM (active) |  |
| CN(C)CCC=C1c2ccccc2C(C)(C)c2ccccc21 | 10800 nM (active) |  |
| O=c1c(C2CC(c3ccc(-c4ccc(Br)cc4)cc3)Cc3ccccc32)c(O)sc2ccccc12 (stereo unspecified) | 13600 nM (active) |  |
| CC(C)OC(=O)OCOP(=O)(CO[C@H](C)Cn1cnc2c(N)ncnc21)OCOC(=O)OC(C)C | 42.9 nM (active) |  |
